Results as given in PubChem BioAssay (Tox21).
Results filed as inconclusive are left out. Calls of active or inactive are those of the source. Unless noted, calls follow the shape of the dose curve; as a rule, active = well fitted curve in the direction sought with a large enough effect in the repeat runs; inconclusive = weak or mixed curves; inactive = no such curve, though single readings can be large; an effect the other way counts as inactive or inconclusive.

Assays:
[1] = A CellTox Green Cytotoxicity Assay to monitor cytotoxicity in HEK293 cells - 32 hour (AID 1224881); also: nearly all actives have a fitted effect of over 40% in size
Method in brief: (§1)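 Dead-cell fluorescence measured kinetically: asymmetric cyanine dye, HEK293, 600 cells/well, 5 h settle, 23 nL cpd/DMSO, 37 C, reads 0–40 h every 8 h.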

[2] = A CellTox Green Cytotoxicity Assay to monitor cytotoxicity in HepG2 cells - 0 hour (AID 1224882); also: nearly all actives have a fitted effect of over 35% in size
Method in brief: (§2)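 First, HepG2 cells (600/well) mixed with reagent were plated; second, after 5 h at 37 C they received compounds via pintool; third, fluorescence was measured at 0 h through 40 h at 8 h intervals.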

[3] = A CellTox Green Cytotoxicity Assay to monitor cytotoxicity in HepG2 cells - 32 hour (AID 1224883); also: nearly all actives have a fitted effect of over 50% in size
Method in brief: as §2

[4] = A CellTox Green Cytotoxicity Assay to monitor cytotoxicity in HEK293 cells - 8 hour (AID 1224884); also: nearly all actives have a fitted effect of over 35% in size
Method in brief: as §1

[5] = qHTS RealTime-Glo MT Cell Viability Assay in HepG2 cells - 16 hour (AID 1224885); also: nearly all actives have a fitted effect of over 50% in size
Method in brief: (§3)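 HepG2 cells (600/well) were dispensed with RealTime-Glo reagents, incubated 5 h at 37 °C, then treated with compounds in DMSO for up to 40 h. Nonlytic NanoLuc luminescence reflecting viable cells was read at each stated time point.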

[6] = qHTS RealTime-Glo MT Cell Viability Assay in HEK293 cells - 24 hour (AID 1224886); also: top concentration of the series differs between compounds; nearly all actives have a fitted effect of over 50% in size
Method in brief: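 HEK293 cells seeded with NanoLuc/prosubstrate reagent, rested 5 h at 37 C, then dosed and kept at 37 C up to 40 h. Nonlytic real-time luminescence from viable cells read at 0, 8, 16, 24, 32 and 40 h.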

[7] = qHTS RealTime-Glo MT Cell Viability Assay in HEK293 cells - 8 hour (AID 1224887); also: top concentration of the series differs between compounds; nearly all actives have a fitted effect of over 50% in size
Method in brief: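 600 HEK293 cells per well, dispensed already mixed with RealTime-Glo MT reagents. Compound dosing came 5 h later. The same wells were read for luminescence at 0, 8, 16, 24, 32 and 40 h of exposure at 37 C.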

[8] = A CellTox Green Cytotoxicity Assay to monitor cytotoxicity in HEK293 cells - 16 hour (AID 1224888); also: nearly all actives have a fitted effect of over 35% in size
Method in brief: as §1

[9] = qHTS RealTime-Glo MT Cell Viability Assay in HepG2 cells - 0 hour (AID 1224889); also: nearly all actives have a fitted effect of over 50% in size
Method in brief: as §3

[10] = A CellTox Green Cytotoxicity Assay to monitor cytotoxicity in HepG2 cells - 8 hour (AID 1224890); also: nearly all actives have a fitted effect of over 45% in size
Method in brief: as §2

[11] = qHTS assay to identify small molecule antagonists of the androgen receptor (AR) signaling pathway using the MDA cell line in the presence of 0.5 nM R1881 - cell viability counter screen (AID 1259242); also: nearly all actives have a fitted effect of over 45% in size
Method in brief: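 qHTS format. MDA-kb2 (MMTV-luc, AR/GR responsive) + cpd + 0.5 nM R1881 final, 16 hr 37C/0% CO2 → CellTiter-Fluor 30 min → fluorescence intensity.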

[12] = target: Estrogen receptor (Homo sapiens) (UniProt P03372); assay: qHTS assay to identify small molecule antagonists of the estrogen receptor alpha (ER-alpha) signaling pathway using the BG1 cell line in the presence of 0.1 nM 17-beta-estradiol (AID 1259244); also: nearly all actives have a fitted effect of over 50% in size
Method in brief: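 Reporter is a stably transfected luciferase under four estrogen responsive elements in VM7Luc4E2 cells expressing native full-length ER-alpha; inhibition of 0.1 nM (final) 17beta-estradiol-driven signal over 22 h is read by luminescence.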

[13] = qHTS assay to identify small molecule HDAC inhibitors (AID 1259364);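 also: wild-type HCT-116 cells with endogenous class I/II HDAC activity; top concentration of the series differs between compounds; nearly all actives have a fitted effect of over 45% in size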
Method in brief: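 Quantitative high-throughput format: overnight-seeded HCT-116 cells got compounds for 2 hr at 37C; HDAC-Glo I/II reagent added, 30 min RT, luminescence measured.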

[14] = qHTS assay to identify small molecule HDAC inhibitors - cell viability counter screen (AID 1259365)
Method in brief: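 HCT-116 wild-type, overnight attachment; 2hr drug exposure, 37C; CellTiter-Glo luminescent ATP readout after 30min RT.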

[15] = qHTS assay to identify small molecule agonists of the sonic hedgehog signaling (Shh) pathway - cell viability counter screen (AID 1259366); also: nearly all actives have a fitted effect of over 50% in size; also: potency is read from the fitted curve at half-maximal effect
Method in brief: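 Compounds in DMSO were pin-transferred onto 3T3 Gli1-Luc cells that had settled 4hr; plates then stood 24hr at 37C and 5% CO2. One hour before the end, CellTiter-Fluor was added and fluorescence recorded.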

[16] = qHTS assay to identify small molecule antagonists of the sonic hedgehog signaling (Shh) pathway - cell viability counter screen (AID 1259367); also: nearly all actives have a fitted effect of over 55% in size; also: potency is read from the fitted curve at half-maximal effect
Method in brief: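 Cytotoxicity was assessed in parallel with Shh reporter activity by measuring live-cell protease fluorescence (CellTiter-Fluor) in NIH/3T3 cells stably carrying Gli1-Luc, treated with compound under conditioned medium stimulation for 23 hr plus 1 hr reagent incubation.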

[17] = qHTS assay to identify small molecule antagonists of the estrogen receptor alpha (ER-alpha) signaling pathway using the BG1 cell line in the presence of 0.1 nM 17-beta-estradiol - cell viability counter screen (AID 1259241); also: nearly all actives have a fitted effect of over 40% in size
Method in brief: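 Following 5 days in phenol red-free medium with charcoal-stripped serum, VM7Luc4E2 cells received test compounds alongside 0.1 nM 17beta-estradiol (final) at 37C for 22 hr. Live cells were then quantified via protease-substrate fluorescence.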

[18] = qHTS assay to identify small molecule phospholipidosis (PLD) inducers (AID 1259344; active = well fitted curve in the direction sought with a large enough effect; an effect the other way counts as inactive or inconclusive)
Method in brief: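 Cells (HepG2, 900 per well) attach for 4 h, receive LipidTOX Red and compound together, incubate 24 h at 37 C, are fixed 30 min with paraformaldehyde/Hoechst, then imaged at one site per well.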

[19] = qHTS assay to identify small molecule agonists of the sonic hedgehog signaling (Shh) pathway (AID 1259368; calls by dose curve;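 also: NIH/3T3-derived 3T3Gli1-Luc cells carrying a stable Gli1-driven firefly luciferase reporter; series mostly up to about 92 µM; nearly all actives have a fitted effect of over 15% in size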)
Method in brief: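 Quantitative high-throughput format using a Gli1-driven firefly luciferase reporter line derived from NIH/3T3 cells. After a 24 hr compound treatment at 37 C and 5% CO2, luminescence reported Gli1 response element activity.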

[20] = target: Androgen receptor (Homo sapiens) (UniProt P10275); assay: qHTS assay to identify small molecule antagonists of the androgen receptor (AR) signaling pathway using the MDA cell line in the presence of 0.5 nM R1881 (AID 1259243); also: nearly all actives have a fitted effect of over 50% in size; also: potency is read from the fitted curve at half-maximal effect
Method in brief: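 Antagonist mode quantitative HTS in MDA-kb2 MMTV-luciferase cells, agonist R1881 at 0.5 nM final, 16 hr exposure at 37C and 0% CO2, luminescent detection.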
% is scaled to controls: 0 for no effect and ±100 for the full control effect.

Sequence of Estrogen receptor (Homo sapiens) (P03372 whole entry, looked up): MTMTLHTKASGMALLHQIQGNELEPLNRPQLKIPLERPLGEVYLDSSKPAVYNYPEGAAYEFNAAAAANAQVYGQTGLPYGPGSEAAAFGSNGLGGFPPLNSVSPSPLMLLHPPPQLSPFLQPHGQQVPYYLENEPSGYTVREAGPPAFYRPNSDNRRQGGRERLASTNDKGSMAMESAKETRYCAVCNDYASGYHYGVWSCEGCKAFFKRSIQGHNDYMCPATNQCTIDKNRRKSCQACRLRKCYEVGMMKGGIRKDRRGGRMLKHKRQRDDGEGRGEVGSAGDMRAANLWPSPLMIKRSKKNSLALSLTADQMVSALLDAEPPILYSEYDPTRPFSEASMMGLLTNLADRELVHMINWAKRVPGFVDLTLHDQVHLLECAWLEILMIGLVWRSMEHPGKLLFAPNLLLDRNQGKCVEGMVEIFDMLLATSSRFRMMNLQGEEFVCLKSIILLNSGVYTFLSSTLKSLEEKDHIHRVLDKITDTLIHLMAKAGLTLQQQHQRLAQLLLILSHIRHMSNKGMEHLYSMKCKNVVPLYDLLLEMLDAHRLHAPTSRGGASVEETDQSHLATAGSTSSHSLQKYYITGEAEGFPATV
Sequence of Androgen receptor (Homo sapiens) (P10275 whole entry, looked up): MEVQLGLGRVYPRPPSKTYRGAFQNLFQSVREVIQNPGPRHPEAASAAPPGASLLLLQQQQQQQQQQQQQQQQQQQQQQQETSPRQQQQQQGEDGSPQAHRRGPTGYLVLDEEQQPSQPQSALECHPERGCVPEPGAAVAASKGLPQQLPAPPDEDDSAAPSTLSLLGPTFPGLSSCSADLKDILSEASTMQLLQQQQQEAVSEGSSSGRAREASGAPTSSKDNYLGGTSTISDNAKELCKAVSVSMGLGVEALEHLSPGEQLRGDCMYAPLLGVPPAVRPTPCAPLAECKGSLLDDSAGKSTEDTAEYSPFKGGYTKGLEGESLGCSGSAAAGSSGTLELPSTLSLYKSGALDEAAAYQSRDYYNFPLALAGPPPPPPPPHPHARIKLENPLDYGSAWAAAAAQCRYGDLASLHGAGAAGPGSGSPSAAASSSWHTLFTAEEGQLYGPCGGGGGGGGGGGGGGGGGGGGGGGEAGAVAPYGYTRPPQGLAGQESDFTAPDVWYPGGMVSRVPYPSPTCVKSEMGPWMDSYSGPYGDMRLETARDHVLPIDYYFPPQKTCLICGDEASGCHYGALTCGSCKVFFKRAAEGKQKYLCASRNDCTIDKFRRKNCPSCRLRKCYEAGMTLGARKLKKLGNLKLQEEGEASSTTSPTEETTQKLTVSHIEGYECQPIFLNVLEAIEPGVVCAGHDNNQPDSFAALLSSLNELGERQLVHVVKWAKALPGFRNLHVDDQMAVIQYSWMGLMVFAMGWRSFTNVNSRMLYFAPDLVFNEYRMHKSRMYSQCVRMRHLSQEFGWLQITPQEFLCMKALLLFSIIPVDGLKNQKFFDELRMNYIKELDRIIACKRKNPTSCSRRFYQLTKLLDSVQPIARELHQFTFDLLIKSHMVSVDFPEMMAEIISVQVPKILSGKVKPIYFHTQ

CN(C)CCCN(C)CCCN(C)C
inactive: outcome [1] | Potency [2] | Potency [3] | outcome [4] | outcome [5] | Potency [6] | Potency [7] | outcome [8] | Potency [9] | outcome [10] | outcome [11] | outcome [12] | Potency [13] | outcome [14] | Potency [15] | Potency [16]

CCN[C@@H]1C[C@H](N)[C@@H](OC2OC(CN)=CCC2N)[C@H](O)[C@H]1O[C@H]1OC[C@](C)(O)[C@H](NC)[C@H]1O (stereo partly drawn)
inactive: cytotoxicity increase [1] 8.84% [at 0.29 µM] | cytotoxicity [2] 3.46% [at 0.29 µM] | cytotoxicity increase [3] -3.76% [at 0.29 µM] | cytotoxicity increase [4] -0.876% [at 0.29 µM] | activity change, negative = cytotoxic [5] 0.169% [at 0.29 µM] | activity change, negative = cytotoxicity [6] 3.34% [at 0.29 µM] | activity change, negative = cytotoxicity [7] 0.47% [at 0.29 µM] | activity change [8] 1.26% [at 0.29 µM] | activity change, negative = cytotoxicity [9] 0.414% [at 0.29 µM] | activity change, negative = cytotoxicity [17] 0.862% [at 0.349 µM] | viability change, negative = cytotoxic [11] 0.329% [at 0.349 µM] | outcome [18] | activity change, negative = inhibition [13] 3.34% [at 0.349 µM] | activity change, negative = cytotoxicity [14] 1.54% [at 0.349 µM] | viability change, negative = cytotoxic [15] -1.56% [at 0.349 µM] | viability change, negative = cytotoxic [16] 0.171% [at 0.349 µM]

O=CN(CCO)CCO
inactive: outcome [1] | Potency [2] | Potency [3] | outcome [4] | outcome [5] | Potency [6] | Potency [7] | outcome [8] | Potency [9] | outcome [10] | outcome [17] | outcome [11] | Potency [13] | outcome [14] | Potency [15] | Potency [16] | outcome [19]

CCCC(C)C(=O)OCC (stereo not drawn)
inactive: outcome [1] | Potency [2] | Potency [3] | outcome [4] | outcome [5] | Potency [6] | Potency [7] | outcome [8] | Potency [9] | outcome [11] | outcome [12] | Potency [13] | outcome [14] | Potency [16] | outcome [19]

CNC(=O)Nc1ccc(Cl)c(Cl)c1
active: Potency [20] 30.6 µM
inactive: outcome [1] | Potency [2] | Potency [3] | outcome [4] | outcome [5] | Potency [6] | Potency [7] | outcome [8] | Potency [9] | outcome [17] | outcome [11] | outcome [14] | Potency [16] | outcome [19]

CC(=O)c1cnccn1
inactive: outcome [1] | Potency [2] | Potency [3] | outcome [4] | outcome [5] | Potency [6] | Potency [7] | Potency [9] | outcome [17] | outcome [11] | outcome [12] | Potency [13] | outcome [14] | Potency [15] | Potency [16] | outcome [19]

COc1ccc2cc1Oc1cc3c(cc1OC)CC[N+](C)(C)[C@H]3Cc1ccc(cc1)Oc1c(OC)c(OC)cc3c1[C@@H](C2)[N+](C)(C)CC3
inactive: outcome [1] | Potency [2] | Potency [3] | outcome [4] | outcome [5] | Potency [6] | Potency [7] | outcome [8] | Potency [9] | outcome [10] | outcome [11] | outcome [12] | outcome [18] | Potency [13] | outcome [14] | Potency [15] | Potency [16] | outcome [19]

C[C@@H]1C[C@H]2[C@@H]3C[C@H](F)C4=CC(=O)C(Cl)=C[C@]4(C)[C@@]3(F)[C@@H](O)C[C@]2(C)[C@@]1(O)C(=O)CO
inactive: outcome [1] | Potency [2] | Potency [3] | outcome [4] | outcome [5] | Potency [6] | Potency [7] | outcome [8] | outcome [10] | outcome [17] | outcome [11] | outcome [12] | outcome [18] | Potency [13] | outcome [14] | Potency [16] | outcome [19]

CC1=NN(c2cc(S(=O)(=O)O)ccc2Cl)C(=O)C1N=Nc1ccccc1 (stereo not drawn)
active: Potency [15] 13.7 µM | Potency [16] 27.3 µM
inactive: outcome [1] | Potency [2] | Potency [3] | outcome [4] | outcome [5] | Potency [6] | Potency [7] | outcome [8] | Potency [9] | outcome [10] | outcome [12] | Potency [13] | outcome [14] | outcome [19]

CC1=NS(=O)(=O)c2cc(Cl)ccc2N1
inactive: outcome [1] | Potency [2] | Potency [3] | outcome [4] | outcome [5] | Potency [6] | Potency [7] | outcome [8] | Potency [9] | outcome [17] | outcome [11] | outcome [12] | outcome [18] | Potency [13] | outcome [14] | Potency [15] | Potency [16] | outcome [19]

CO[Si](C)(OC)c1ccccc1
inactive: outcome [1] | Potency [2] | Potency [3] | outcome [4] | outcome [5] | Potency [6] | Potency [7] | outcome [8] | Potency [9] | outcome [17] | outcome [11] | outcome [12] | Potency [13] | outcome [14] | Potency [15] | Potency [16] | outcome [19]

CO[C@@]1(NC(=O)CSC[C@@H](N)C(=O)O)C(=O)N2C(C(=O)O)=C(CSc3nnnn3C)CS[C@@H]21
inactive: outcome [1] | Potency [2] | Potency [3] | outcome [4] | outcome [5] | Potency [6] | Potency [7] | outcome [8] | Potency [9] | outcome [17] | outcome [11] | Potency [20] | outcome [12] | Potency [13] | outcome [14] | Potency [15] | Potency [16]

CN(C)CCCCCCN(C)C
inactive: outcome [1] | Potency [2] | Potency [3] | outcome [4] | outcome [5] | Potency [6] | outcome [8] | Potency [9] | outcome [10] | Potency [13] | outcome [14] | Potency [15] | Potency [16] | outcome [19]

CCOc1c(N2CCOCC2)cnn(C)c1=O
inactive: outcome [1] | Potency [2] | Potency [3] | outcome [4] | outcome [5] | Potency [6] | Potency [7] | outcome [8] | Potency [9] | outcome [10] | outcome [11] | Potency [20] | outcome [12] | Potency [13] | outcome [14] | Potency [15] | Potency [16] | outcome [19]

COc1cc(-c2ccc(=O)[nH]n2)ccc1OC(F)F
inactive: outcome [1] | Potency [2] | Potency [3] | outcome [4] | outcome [5] | Potency [6] | outcome [8] | Potency [9] | outcome [10] | outcome [17] | outcome [11] | outcome [18] | Potency [13] | outcome [14] | Potency [15] | Potency [16] | outcome [19]

CC(C)(C)OC(=O)c1cccc(N)c1
inactive: outcome [1] | Potency [2] | Potency [3] | outcome [4] | outcome [5] | Potency [6] | Potency [7] | outcome [8] | Potency [9] | outcome [11] | outcome [12] | Potency [13] | outcome [14] | Potency [15] | Potency [16] | outcome [19]
